The panel holds about 83,000 compounds, 20% with a hit somewhere; the sample as a whole holds those more often.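 Each cell line was grown in a 96-well plate and treated with one concentration of compound for 48 hours. Values below 10 were considered active.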 Values without a mark were called inactive. Calls of active or inactive are those of the source.
Each molecule was assayed on UACC-62 melanoma (assay: NCI-60 one-dose screen, 48 h (100 = growth as untreated, 0 = no growth, -100 = all killed)). Conditions: 10 µM unless noted.
Description: Growth inhibition of the UACC-62 human tumor cell line is measured as a screen for anti-cancer activity. Cells are grown in 96 well plates and exposed to the test compound for 48 hours. Compounds are tested at a single concentration, which is 10^-5 M for most compounds. The reported endpoint is percent growth (GI% or GIPRCNT), where numbers from 0 - 100% represent growth inhibition, and numbers from -100% - 0 represent cell death. For example, a value of 40 represents 60% growth inhibition. A value of 0 means no net growth occurred over the course of the experiment. A value of -40 indicates 40% of cells at the beginning of the experiment died by the end of the experiment. A value of -100 means all cells are dead at the end of the experiment.
NCI-60 Human Tumor Cell Lines Screen was performed using the standard one-dose NCI protocol, which is described in more detail at https://dtp.cancer.gov/discovery_development/nci-60/default.htm.
Compounds with GIPRCNT values below 10 were considered active. Activity score was based on GIPRCNT using the following formula: […]
Score is 0 for GIPRCNT values of 100 or above, 50 for GIPRCNT values of 0, and 100 for GIPRCNT values of -100.
In the case of `C[C@H](NC(=O)c1c(N)nn2cccnc12)c1cc2cccc(C#Cc3cnn(C)c3)c2c(=O)n1-c1ccccc1`, the growth is reported as 15.6%. `CNC(=O)c1cc(Oc2cccc3nc(Nc4ccc(Oc5ccccc5)cc4)ccc23)ccn1` was tested, and the growth was 62.6%. `Cc1cc(O)c2c(c1)C1OC(=O)CCCCCN1C1=C2C(=O)c2cccc(OC3CC(O)C(O)C(C)O3)c2C1=O` (stereo not given) was tested, and the growth was 89.5%. In the case of `Cc1cc(-c2cc(O)ccc2Cl)cc2nnc(Nc3ccc(OCCN4CCCC4)cc3)nc12`, the growth is reported as -77.7% (active). With `CC1(O)CCC2CC3OC3(C)CCC3OC3(C)C(O)CC1C2(C)C` (stereo not given) the growth was 98.3%. `COc1cc(Nc2ncc(F)c(Nc3ccc4c(n3)NC(=O)C(C)(C)O4)n2)cc(OC)c1OC` showed a growth of 58%. In the case of `CCOc1cc2ncc(C#N)c(Nc3ccc(F)c(Cl)c3)c2cc1NC(=O)/C=C/CN(C)C`, the growth is reported as -46.7% (active). `Cc1ccc(C(=O)Nc2ccc(CN3CCN(C)CC3)c(C(F)(F)F)c2)cc1C#Cc1cnc2cccnn12` was tested, and the growth was -89.1% (active). `Cc1cc(NCC(=O)Nc2ccc(-c3nc4ccccc4s3)cc2)no1` was tested, and the growth was 86.5%. `CC(=O)C1=C(C)NC(SCc2nnc(-c3ccc(C)cc3)o2)=NC1c1ccc(F)cc1` (stereo not given) was tested, and the growth was 84.6%. `COc1ccc(Nc2ncccc2NC(=O)c2cn(Cc3cccc(Oc4ccccc4)c3)nn2)cc1` was tested, and the growth was 67%. `COc1cc(NCCCN)c2ncccc2c1` showed a growth of 86.8%. `CCCCn1c(C)nc2cc(Nc3nc(N4CCCCC4)nc4nc[nH]c34)ccc21` showed a growth of 45.4%. Molecule `CC(=O)OC1Oc2ccccc2-c2oc(=O)c(-c3cc4ccc(N(C)C)cc4oc3=O)cc21` (stereo not given) has a growth of 67.3%. With `COC(=O)[C@H](C)NC(=O)[C@@H](OC)[C@@H]1Cc2cc3cc(OC4CC(OC5CC(O)C(O)C(C)O5)C(O)C(C)O4)c(C)c(O)c3c(O)c2C(=O)[C@H]1OC1CC(OC2CC(OC3CC(C)(O)C(O)C(C)O3)C(O)C(C)O2)C(O)C(C)O1` (stereo not given in full) the growth was -52.8% (active). Work on `COC(=O)C1CCc2sc3ncnc(Nc4cn[nH]c4C(=O)Nc4ccc(CN5CCN(C)CC5)cc4)c3c21` (stereo not given) yielded a growth of 58.8%. For `CCNC(=O)C#Cc1ccc2c(C(=Nc3ccc(CN(C)C)cc3)c3ccccc3)c(O)[nH]c2c1`, the growth was -32.5% (active). In the case of `CC(C)(O)CC(=O)NCCn1ccc2ncnc(Nc3ccc(Oc4cccc(C(F)(F)F)c4)c(Cl)c3)c21`, the growth is reported as -7.61% (active). With `CN1CC[C@H](c2c(O)cc(O)c3c(=O)cc(-c4ccccc4Cl)oc23)[C@H](O)C1` the growth was -49.6% (active). In the case of `O=C(NO)c1ccc(Cn2c(=O)n(CCc3ccccc3)c(=O)c3ccccc32)cc1`, the growth is reported as 3.79% (active). `NS(=O)(=O)c1ccc(CCN2C(=O)/C(=C\c3ccc(Cl)cc3)C=C2c2ccc3ccccc3c2)cc1` gave a growth of 71.8%. `O=C(COc1cccc(/C=C2\Cc3ccc(Cl)cc3C2=O)c1)Nc1nccs1` was tested, and the growth was 84.2%. In the case of `COc1ccc2c(CCCC(c3ccccc3)c3ccccc3)c3[n+](cc2c1OC)CCc1cc2c(cc1-3)OCO2`, the growth is reported as -71.7% (active). In the case of `COc1ccc2c(OCc3nnc4ccc(-c5ccccc5)nn34)ccnc2c1`, the growth is reported as 108% [2.5 µM]. `COc1cc(F)c(F)c(Nc2ccc(I)cc2F)c1NS(=O)(=O)C1(C[C@H](O)CO)CC1` was tested, and the growth was -3.18% (active). Work on `CCOC(=O)C1=C(C)NC(=O)NC1c1cc(=O)oc2ccc(C)cc12` (stereo not given) yielded a growth of 99%. For `Cc1ccc(-n2nc(C(C)(C)C)cc2NC(=O)NCc2cc(F)ccc2Oc2ccc3c(cnn3CCO)c2)cc1`, the growth was 7.75% (active). Work on `Cn1cc(-c2[nH]c3cc(NC(=O)[C@H](N)C4CCCCC4)cc4c3c2C=NNC4=O)cn1` yielded a growth of 26.1%. With `FC(F)c1nc2ccccc2n1-c1nc(N2CCOCC2)nc(N2CCOCC2)n1` the growth was -50% (active). In the case of `COc1cccc(Nc2ncnn3ccc(CN4CC[C@@H](N)[C@H](O)C4)c23)c1`, the growth is reported as 93.4%. With `Cc1cn(-c2cc(NC(=O)c3ccc(C)c(Nc4nccc(-c5cccnc5)n4)c3)cc(C(F)(F)F)c2)cn1` the growth was 9.88% (active). `Cc1ccccc1N1C(c2ccccc2)=NNC12C=CC(=O)C=C2Cl` (stereo not given) gave a growth of 98.1%. With `CCOc1cccc(/C=N/NC(=O)c2ccccc2Nc2ccnc(C(F)(F)F)c2)c1O` the growth was 3.69% (active). With `CN[C@@H]1C[C@H]2O[C@@](C)([C@@H]1OC)n1c3ccccc3c3c4c(c5c6ccccc6n2c5c31)C(=O)N[C@H]4O` the growth was -63.1% (active). `Cn1cnc(-c2cc3nccc(Oc4ccc(NC(=S)NC(=O)Cc5ccccc5)cc4F)c3s2)c1` gave a growth of 93.8%. For `COC(=O)c1ccc2c(C(=Nc3ccc(N(C)C(=O)CN4CCN(C)CC4)cc3)c3ccccc3)c(O)[nH]c2c1`, the growth was 90.2%. In the case of `COC(=O)[C@H](Cc1ccc(O)cc1)NC(=O)[C@@H](OC)[C@@H]1Cc2cc3cc(OC4CC(OC5CC(O)C(O)C(C)O5)C(O)C(C)O4)c(C)c(O)c3c(O)c2C(=O)[C@H]1OC1CC(OC2CC(OC3CC(C)(O)C(O)C(C)O3)C(O)C(C)O2)C(O)C(C)O1` (stereo not given in full), the growth is reported as -53.1% (active). `CO[C@H]1C[C@@H]2CC[C@@H](C)[C@@](O)(O2)C(=O)C(=O)N2CCCC[C@H]2C(=O)O[C@H]([C@H](C)C[C@@H]2CC[C@@H](OC(=O)C(C)(CO)CO)[C@H](OC)C2)CC(=O)[C@H](C)/C=C(\C)[C@@H](O)[C@@H](OC)C(=O)[C@H](C)C[C@H](C)\C=C/C=C/C=C/1C` gave a growth of 31.5%. For `CCCCCCCC(=O)SCC/C=C/[C@@H]1CC(=O)NCc2cccc(n2)C2=N[C@@](C)(CS2)C(=O)N[C@@H](C(C)C)C(=O)O1`, the growth was -64.1% (active). `Cc1ccc(Nc2nccc(N(C)c3ccc4c(C)n(C)nc4c3)n2)cc1S(N)(=O)=O` was tested, and the growth was -18.3% (active).
